In experiment [1] the target is Cellular tumor antigen p53 (Homo sapiens) (UniProt P04637). Kind of experiment: Primary qHTS for small molecule compounds that upregulate eGFP-tagged delta133p53alpha (in N-terminal) cells. (AID 2060322).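 Also: cells pre-induced with doxycycline then dosed without doxycycline; series mostly up to about 56 µM; 0% = DMSO vehicle and 100% = reference activator; nearly all actives have a fitted effect of over 75% in size.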 To be noted: NCI-H358 eGFP-delta133p53alpha fluorescence, 24 h; activation: hits give high values. In a few lines: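 NCI-H358 cells pre-induced 24 h with 10 ng/ml doxycycline for eGFP-delta133p53alpha, plated dox-free and exposed 24 h at 37C to titrated compounds. Fixed, Hoechst-stained; gated GFP peak intensity by laser scanning cytometry, normalized to DMSO (0%) and 57.5 uM 5-azacytidine (100%).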
For orientation: qHTS replaces the single test concentration by a dilution series.

Experiment [2] has the same target. Description: Primary qHTS for small molecule compounds that upregulate eGFP-tagged delta133p53alpha (in C-terminal) cells. (AID 2060324). Also: potency is read from the fitted curve at half-maximal effect. The gist of the method: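 Concentration-response screen: compounds titrated onto pre-induced NCI-H358 D133p53a-eGFP cells, incubated one day, fixed with 3.5% PFA. Per-cell GFP peak intensity was gated, then normalized against intraplate controls.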

Experiment [3] concerns the target Aldehyde dehydrogenase, mitochondrial (Homo sapiens) (UniProt P05091). Description: qHTS for Inhibitors of the Aldehyde Dehydrogenase Family (ALDH2) Validation screens (AID 2061302; active = well fitted inhibition curve with a large enough effect; title and protocol of this record describe different tests;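 also: plate controls were DMSO vehicle for no effect and maximal DPI positive control response for full effect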).
Experiment [4] concerns the target Retinaldehyde dehydrogenase 3 (Homo sapiens) (UniProt P47895). Kind of experiment: qHTS for Inhibitors of the Aldehyde Dehydrogenase Family (ALDH1A3) Validation screen (AID 2061312). Also: % is scaled to controls: 0 for no effect and ±100 for the full control effect; nearly all actives have a fitted effect of over 45% in size.

The record followed here is PubChem BioAssay (NCATS).

“And” between values parts separate entries of the source, which are not always exact repeats. Identical values can stand only once. Inconclusive results are not listed. Unmarked numbers belong to inactive results. The source made the active and inactive calls. Unless noted, calls follow the shape of the dose curve; as a rule, active = well fitted curve in the direction sought with a large enough effect; inconclusive = small, poorly fitted or top-dose-only effect, or another doubt; inactive = no such curve, though single readings can be large; an effect the other way counts as inactive or inconclusive.

Cellular tumor antigen p53 (Homo sapiens), sequence (P04637 whole entry, looked up): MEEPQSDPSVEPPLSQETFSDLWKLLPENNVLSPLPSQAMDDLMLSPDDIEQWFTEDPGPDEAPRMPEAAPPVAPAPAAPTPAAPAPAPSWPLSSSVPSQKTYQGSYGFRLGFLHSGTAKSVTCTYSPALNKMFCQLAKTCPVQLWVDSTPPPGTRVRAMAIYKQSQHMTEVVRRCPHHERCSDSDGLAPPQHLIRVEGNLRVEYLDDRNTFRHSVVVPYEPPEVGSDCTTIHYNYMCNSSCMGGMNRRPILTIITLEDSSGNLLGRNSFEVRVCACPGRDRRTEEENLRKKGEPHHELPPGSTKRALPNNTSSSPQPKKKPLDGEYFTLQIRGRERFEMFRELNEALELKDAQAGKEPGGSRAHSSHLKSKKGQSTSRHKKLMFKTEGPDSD

In the case of `C[C@]12CC[C@@H]3c4ccc(O)cc4CC[C@H]3[C@@H]1CCC2=O`, the activation in experiment [1] is 11.7%. The Potency entry in experiment [2], in experiment [3] and in experiment [4] was “inactive” throughout.

Regarding `CC1(C)C(=O)N(CCN2CCC(C(=O)c3ccc(F)cc3)CC2)c2ccccc21`, the activation in experiment [1] is -67.7% and -2.62%. Also, the Potency result in experiment [2], in experiment [3] and in experiment [4] was “inactive” each time.

With `C[C@@]1(C2CCCC2)Cc2cc(OCC(=O)O)c(Cl)c(Cl)c2C1=O`, the activation in experiment [1] is 4.66%. Moreover, the Potency result in experiment [2], in experiment [3] and in experiment [4] was “inactive” throughout.

For `Nc1nc(N)c2nc(-c3ccccc3)c(N)nc2n1`, the activation in experiment [1] was -26.6% and -1.16%. The Potency result in experiment [2], in experiment [3] and in experiment [4] was “inactive” each time.

In the case of `CCCCCCCCCCCCCCC[C@H](O)[C@H](N)CO`, the activation in experiment [1] was 14.1%. Moreover, the Potency result in experiment [2], in experiment [3] and in experiment [4] was “inactive” in each case.

`CC(=O)N[C@@H](CS)C(=O)O`: the activation in experiment [1] was 11.9% and -21.2%. The Potency entry in experiment [2], in experiment [3] and in experiment [4] was “inactive” in each case.

Consider `C=CC[C@H](N)C(=O)O`, for which, in experiment [1], the activation is -35.4%. For the same compound, the Potency result in experiment [2], in experiment [3] and in experiment [4] was “inactive” each time.

Regarding `N[C@H](C(=O)O)[C@H](Cc1ccccc1)C(=O)O`, the activation in experiment [1] was 1.24%. Further, the Potency entry in experiment [2], in experiment [3] and in experiment [4] was “inactive” in each case.

On to `Cn1c(=O)c2[nH]c(-c3ccccc3)nc2n(C)c1=O`, for which the activation in experiment [1] was -37%. Also, the Potency entry in experiment [2], in experiment [3] and in experiment [4] was “inactive” in each case.

With `C[N+](C)(C)CCCCCCCCCC[N+](C)(C)C`, the activation in experiment [1] was -20.9% and 13%. Also, the Potency entry in experiment [2], in experiment [3] and in experiment [4] was “inactive” throughout.

Regarding `NC(CCCP(=O)(O)O)C(=O)O` (configuration not stated), the activation in experiment [1] was 34.5%. The Potency result in experiment [2], in experiment [3] and in experiment [4] was “inactive” each time.

Take `CN(C)CCCN1c2ccccc2CCc2ccccc21`: the activation in experiment [1] was -0.565% and -9%. Further, the Potency result in experiment [2], in experiment [3] and in experiment [4] was “inactive” in each case.

For `C[N+]1(C)CCC(OC(=O)C(c2ccccc2)c2ccccc2)CC1`, the activation in experiment [1] is -16.4%. The Potency result in experiment [2], in experiment [3] and in experiment [4] was “inactive” throughout.

Consider `CCn1c(=O)[nH]c2cc(Cl)c(Cl)cc21`, for which the activation in experiment [1] is -55.4%. In addition, the Potency entry in experiment [2], in experiment [3] and in experiment [4] was “inactive” each time.

Regarding `CCCn1c(=O)c2[nH]c(C3CCCC3)nc2n(CCC)c1=O`, in experiment [1], the activation is -35.5%. Moreover, the Potency result in experiment [2], in experiment [3] and in experiment [4] was “inactive” in each case.

For `CCn1ccnc1CC1COc2ccccc2O1` (configuration not stated), the activation in experiment [1] is -21.8% and 27.7%. For the same compound, the Potency result in experiment [2], in experiment [3] and in experiment [4] was “inactive” in each case.

`O[Si](CCCN1CCCCC1)(c1ccc(F)cc1)C1CCCCC1` (configuration not stated): the activation in experiment [1] was -77.2%. Further, the Potency result in experiment [2], in experiment [3] and in experiment [4] was “inactive” throughout.

`CNCCc1cnc(CCC(c2ccccc2)c2ccccc2)[nH]1`: the activation in experiment [1] was -38.1%. The Potency result in experiment [2], in experiment [3] and in experiment [4] was “inactive” in each case.

With `c1ccc2nc(C3=NCCN3)ccc2c1`, the activation in experiment [1] is 5.83%. For the same compound, the Potency entry in experiment [2], in experiment [3] and in experiment [4] was “inactive” throughout.

Turning to `O=C1NC(=O)c2c1c(-c1ccccc1)cc1[nH]c3ccc(O)cc3c21`, the activation in experiment [1] was -2.02%. In addition, in experiment [2], the Potency is 26.9 µM (active). Moreover, the Potency entry in experiment [3] and in experiment [4] was “inactive” throughout.

For the compound `CC(C)NC[C@H](O)COc1ccc(CC(N)=O)cc1`, in experiment [1], the activation is -18.8%. Besides, the Potency entry in experiment [2], in experiment [3] and in experiment [4] was “inactive” throughout.

On to `CCCCCCCCCCCCCCCC(=O)OC(CC(=O)O)C[N+](C)(C)C` (configuration not stated), for which the activation in experiment [1] is -11.1%. Also, the Potency entry in experiment [2], in experiment [3] and in experiment [4] was “inactive” throughout.

Turning to `CCO/C([O-])=N/c1c[n+](N2CCOCC2)no1`, in experiment [1], the activation was 9.21% and 19.2%. Also, the Potency result in experiment [2], in experiment [3] and in experiment [4] was “inactive” each time.

On to `CC(=O)OC(C)C[N+](C)(C)C` (configuration not stated), for which the activation in experiment [1] is 10.7% and 1.73%. Further, the Potency result in experiment [2], in experiment [3] and in experiment [4] was “inactive” throughout.

On to `C[N+](C)(C)CCCCCC[N+](C)(C)C`, for which the activation in experiment [1] was -20.9% and 7.49% and -11.5%. In addition, the Potency result in experiment [2], in experiment [3] and in experiment [4] was “inactive” throughout.

As for `CN1C2CC(OC(=O)[C@H](CO)c3ccccc3)CC1C1OC12` (some centres not stated), in experiment [1], the activation was -3.28%. Moreover, the Potency entry in experiment [2], in experiment [3] and in experiment [4] was “inactive” in each case.

As for `O=C(O)c1cc(=O)cc(C(=O)O)[nH]1`, the activation in experiment [1] was -16.3%. Moreover, the Potency entry in experiment [2], in experiment [3] and in experiment [4] was “inactive” throughout.

As for `OC(CN1CCC(Cc2ccc(F)cc2)CC1)c1ccc(Cl)cc1` (configuration not stated), the activation in experiment [1] is 5.08% and 40.7%. Further, the Potency entry in experiment [2], in experiment [3] and in experiment [4] was “inactive” each time.

As to `O=C(Nc1ccncc1)c1cc([N+](=O)[O-])ccc1Cl`, in experiment [1], the activation was 6.63%. In addition, the Potency result in experiment [2], in experiment [3] and in experiment [4] was “inactive” in each case.

Take `CNCC[C@H](Oc1ccc(C(F)(F)F)cc1)c1ccccc1`: the activation in experiment [1] was -46.5%. Besides, the Potency entry in experiment [2], in experiment [3] and in experiment [4] was “inactive” in each case.

`NC[C@H]1O[C@@H](n2cnc3c(N)ncnc32)[C@H](O)[C@@H]1O`: the activation in experiment [1] is 4.39%. The Potency entry in experiment [2], in experiment [3] and in experiment [4] was “inactive” in each case.

With `CC(C)(CO)Cc1cc(C(C)(C)C)c(O)c(C(C)(C)C)c1`, the activation in experiment [1] is -20%. The Potency entry in experiment [2], in experiment [3] and in experiment [4] was “inactive” in each case.

For the compound `N[C@H](CO)C(=O)O`, the activation in experiment [1] was 9.85%. For the same compound, the Potency entry in experiment [2], in experiment [3] and in experiment [4] was “inactive” in each case.
